Each structure is given as a SMILES string. About 7,500 (2.1%) of roughly 360,000 compounds were called active. Roughly 8% stayed inconclusive and do not appear here. This is one part of a sample in which actives are shown more often than they occur. Unmarked numbers belong to inactive results. Calls come from the whole dose curve; as a rule, active = well fitted cell-killing curve with a large enough effect; inconclusive = small, poorly fitted or top-dose-only effect, or effect the other way, or another doubt; inactive = no such curve, though single readings can be large or run the other way.
Potency is the fitted concentration of half-maximal effect.

A short description of the test: qHTS for induction of synthetic lethality in tumor cells producing 2HG: qHTS for the HT-1080-IDH1KD cell line.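 For activity, negative = toxicity: 0% = DMSO wells and -100% = cell-free medium wells.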 To be noted: HT-1080 IDH1 knockdown viability, ATP luminescence, 48 h; series mostly up to 46.1 µM; activity, negative = toxicity: at the top concentration. Summed up: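 Using the IDH1-knockdown HT-1080 line run in the same batch and compound series as the NT line, viability after 48 h at 37 °C was determined by CellTiter-Glo luminescence and expressed as % activity.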
On the technique in general: In qHTS, concentration-response curves come from the screen itself.
Regarding `OC[C@H]1O[C@@H](c2nc(-c3nc(-c4ccc(F)cc4)no3)cs2)[C@H](O)[C@@H](O)[C@H]1O`, the “activity, negative = toxicity” value was 9.85%.
Take `COc1cc2c(=O)n(C)c3ccccc3c2cc1OC`: the “activity, negative = toxicity” value is 10.9%.
Still for that read-out and setting: in the case of `CCOC(=O)c1cc2cc(OC)ccc2n1C1CCN(C)CC1` it was -23.1%; in that of `O=C(Nc1ccc2c(c1)OCCO2)C1c2ccccc2OCC(=O)N1Cc1ccccn1` (stereo not drawn), 9.77%; in that of `CC[C@@H]1CC2=C(C(=O)OC(C)(C)O2)[C@@H](CC)O1`, -0.785%.
Same read-out and setting: in the case of `O=C(O)C(c1ccccc1)N1C(=O)/C(=C\c2ccc(-c3cccc(Cl)c3)o2)SC1=S` (stereo not drawn) it was 5.09%.
For `CC1(C(=O)NS(=O)(=O)c2ccc(C#N)cc2)CCN1C(=O)c1ccc(C2CCCCC2)cc1` (stereo not drawn), the “activity, negative = toxicity” value was -17.3%.
`CCN(c1ccccc1)S(=O)(=O)c1ccc(C(=O)Nc2nccs2)cc1`: the “activity, negative = toxicity” value was 10%.
The same measure, in the same setting: in the case of `Cc1cc(C(=O)N2CCCC2(C)C(=O)O)c(C)o1` (stereo not drawn) it was 12.2%; in that of `Nc1cccc(-c2cncc(N3CCN(Cc4ccccn4)CC3)n2)c1`, 7.1%.
For `Cc1cccc(-n2ncc(Cl)c(Cl)c2=O)c1`, the Potency is 20.6 µM (active).
Regarding `COc1ccccc1NC(=O)C1=C(C)Nc2nc3ccccc3n2C1c1cccs1` (stereo not drawn), the Potency is 5.17 µM (active).
Consider `O=C(Nc1ccc2c(c1)OCCO2)C(C1CC1)N1CCC(Cc2ccccc2)CC1` (stereo not drawn), for which the “activity, negative = toxicity” value was -22%.
Still for that read-out and setting: in the case of `O=C(Nc1ccc(OCCO)cc1)c1csc([C@H]2C[C@H](O)[C@@H](CO)O2)n1` it was 10.3%.
With `O=C1[C@@H](c2ccccc2)[C@@H](c2ccccc2)N1c1cccnc1`, the Potency was 16.4 µM (active).
Consider `C=CCNc1cnn(-c2ccc(C)cc2)c(=O)c1Cl`, for which the activity, negative = toxicity is 5.14% [at 9.24 µM].
`COc1ccc(CCC(=O)c2ccc(OC)cc2)cc1`: the “activity, negative = toxicity” value was 5.62%.
Still for that read-out and setting: in the case of `O=C(CC[C@H]1O[C@@H](n2ccc(=O)[nH]c2=O)[C@H](O)[C@@H]1O)N[C@H](Cc1ccccc1)C(=O)NCc1ccco1` it was 29.4%.
On the same count and under the same terms, in the case of `O=c1c2c3c(sc2n(CCN2CCCC2)c(=O)n1Cc1ccccc1)CCCCC3` it was -0.168%.
As for `Cc1ccc(NNC(=O)c2cccs2)cc1Cl`, the Potency is 5.8 µM (active).
In the case of `O=C(CC[C@H]1O[C@@H](n2ccc(=O)[nH]c2=O)[C@H](O)[C@@H]1O)N[C@H](Cc1ccccc1)C(=O)NCCCN1CCCC1=O`, the “activity, negative = toxicity” value is -0.192%.
On to `Cc1ccc(-c2nc3ccc(Cl)cn3c2Cc2ccccc2)cc1`, for which the “activity, negative = toxicity” value was 14.3%.
On the same count and under the same terms, in the case of `O=C(/C=C/NNC(=O)c1cccc(Br)c1)c1ccccc1` it was -10.2%.
On the same count and under the same terms, in the case of `COc1cccc(C(=O)Nc2ccc3nc4n(c(=O)c3c2)CCCCC4)c1` it was -9.88%; in that of `c1ccc2c(c1)nnn2-c1ccncc1`, -7.3%.
Same read-out and setting: in the case of `COc1ccc(CN2C(=O)C(CC(=O)NCCCCc3ccccc3)CC(C(=O)N3CCOCC3)=C2C)cc1` (stereo not drawn) it was 8.09%; in that of `CCC(=O)N1Cc2cc(C(=O)NCc3cccc(F)c3)nc(-c3cccc(C4=CCCC4)c3)c2[C@H]1CCO`, -24.6%.
`Cc1ccccc1C(=O)Nc1ccccc1NC(=O)c1ccccc1C`: the “activity, negative = toxicity” value is 0.652%.
Same read-out and setting: in the case of `O=C(Nc1ccc(F)cc1)c1ccc(S(=O)(=O)NCc2cccnc2)cc1` it was -20.1%; in that of `Cc1ccc2[nH]c(C(=O)O)c(NC(=O)c3ccccc3[N+](=O)[O-])c2c1`, 9.67%.
`COc1cc2c(cc1OC)CN(C(=O)c1cc(=O)c3ccccc3o1)CC2`: the Potency was 5.8 µM (active).
`COc1ccc(/C=N/NC(=O)C2CC2)c(OC)c1OC`: the “activity, negative = toxicity” value is 16.6%.
Still for that read-out and setting: in the case of `O=C(Nc1cc(Br)ccc1F)c1nc[nH]c1C(=O)NCc1ccccc1` it was 0.69%; in that of `OC[C@@H]1CN(Cc2ccc3c(c2)OCO3)C[C@H](n2cnc3c(NCc4ccco4)ncnc32)O1`, 4.42%.
Turning to `Cc1cc(OCC(=O)Nc2nccs2)c2c(C)c(C)c(=O)oc2c1`, the “activity, negative = toxicity” value is 1.11%.
As for `COCCn1cnc2c1c(=O)n(Cc1ccc(Br)cc1)c(=O)n2Cc1ccccc1`, the “activity, negative = toxicity” value was -1.2%.
Still for that read-out and setting: in the case of `COC(=O)C[C@H]1C=C[C@H](NC(=O)c2ccc(F)cc2)[C@@H](CO)O1` it was -11.6%.
Turning to `COc1ccc(-c2csc(Nc3ccc(O)cc3)n2)cc1`, the Potency is 6.51 µM (active).
Take `CCCCN(CCCC)CCC(O)c1cc2c(Cl)cc(Cl)cc2c2cc(C(F)(F)F)ccc12` (stereo not drawn): the Potency was 20.6 µM (active).
In the case of `COc1ccc(C(C[N+](=O)[O-])n2nc(C)cc2C)cc1` (stereo not drawn), the Potency was 14.6 µM (active).
In the case of `COc1ccc(-c2nnc(SC(=O)N3c4ccccc4Sc4ccccc43)o2)cc1`, the Potency is 11.2 µM (active).
With `O=C1c2ccccc2NC(c2ccc(-c3cccc(Cl)c3)o2)N1O` (stereo not drawn), the Potency was 20 µM (active).
On to `CCCCCc1c(-c2cccc(Br)c2)ncn1CCc1ccccc1OC`, for which the Potency was 18.4 µM (active).
In the case of `COc1ccc(C(N)c2csc(NC(=O)Nc3cccc(C(F)(F)F)c3)n2)cc1` (stereo not drawn), the Potency was 18.4 µM (active).
As to `COCc1cccc(-c2csc(C(O)c3ccc(F)cc3)n2)c1` (stereo not drawn), the “activity, negative = toxicity” value is -25.4%.
The same measure, in the same setting: in the case of `Cn1nc(N)c2ncc(C(Cl)(Cl)Cl)nc21` it was -5.53%; in that of `O=C(NCC(O)c1nc2ccccc2[nH]1)c1ccc(Br)cc1` (stereo not drawn), -0.05%.
For `CCc1ccc([C@@H]2CC(=O)[C@@H]3CN(S(=O)(=O)c4ccc(C)cc4)[C@H](c4ccc(Cl)cc4)C[C@@H]3N2S(=O)(=O)c2ccc(C)cc2)cc1`, the “activity, negative = toxicity” value is 23.1%.
On the same count and under the same terms, in the case of `COCCOC(=O)c1[nH]c2c(c1C)C(=O)CC(c1ccc(OC)cc1)C2` (stereo not drawn) it was -0.695%; in that of `C[C@@H]1CN([C@H](C)CO)S(=O)(=O)c2ccc(C#C[C@@H](C)O)cc2O[C@@H]1CN(C)Cc1ccc(-c2ccccc2)cc1`, -29.6%; in that of `CCC(C(=O)OCC(=O)Nc1c(Cl)cc(Cl)cc1Cl)c1ccccc1` (stereo not drawn), -0.177%.
Same read-out and setting: in the case of `Nc1nc2cc(Cl)ccc2n1N` it was 8.14%; in that of `O=C(NCCO)c1cccc(-c2cccc3nccn23)c1`, 0.201%; in that of `CCOC(=O)C1(CCOc2ccccc2)CCN(Cc2cc(OC)c(O)cc2Cl)CC1`, -15.4%.
Consider `Cc1ccccc1S(=O)(=O)NC(=O)C1(C)CCN1C(=O)C1(c2ccc(Cl)cc2)CC1` (stereo not drawn), for which the “activity, negative = toxicity” value was 28%.
As to `COc1ccc(C2Nc3ccc(NC(=O)COC(C)=O)cc3C(=O)N2Cc2ccccc2)cc1COc1ccc(NC(C)=O)cc1` (stereo not drawn), the “activity, negative = toxicity” value is -21.2%.
The same measure, in the same setting: in the case of `O=c1[nH]c2cccnc2n(CCNc2ncc(C(F)(F)F)cc2Cl)c1=O` it was -16.6%; in that of `Nc1nonc1-c1nc2ccccc2n1Cc1ccc(F)cc1`, -6.38%; in that of `COc1ccc(CCNC(=S)N2CCN(S(=O)(=O)c3ccc(Cl)cc3)CC2)cc1`, -13.5%.
Same read-out and setting: in the case of `COc1ccc(Cn2c(=O)oc3ccccc32)cc1` it was -0.0287%; in that of `CCCCN1CC(COCc2ccccc2)OCCS1(=O)=O` (stereo not drawn), 8.5%; in that of `Cc1c(C(=O)Nc2ccccn2)oc2ccc(Br)cc12`, 0.189%.
The same measure, in the same setting: in the case of `Cc1ccc(Cc2c(-c3ccccc3)nc3ccc(Cl)cn23)cc1` it was -1.66%.

The record behind these values is PubChem BioAssay AID686971 (National Center for Advancing Translational Sciences (NCATS), 2013).
